# Screening data deposited in PubChem by several laboratories.
# Most compounds without a hit are left out; they make up all but 3.5% or so of the library.
# ERa SRC1 inh – blocks coactivator binding to human estrogen receptor alpha; AID 629; 86,000 tested, 1.7% active; P03372; TR-FRET ER-alpha LBD / SRC-1 peptide, estradiol-bound; inhibition, % at 25.6 µM; in the data active = inhibition above about 50%;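 note: 0% = receptor plus peptide control and 100% = peptide only without receptor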
# Target sequence (P03372 whole entry, looked up, the tested form may be a part): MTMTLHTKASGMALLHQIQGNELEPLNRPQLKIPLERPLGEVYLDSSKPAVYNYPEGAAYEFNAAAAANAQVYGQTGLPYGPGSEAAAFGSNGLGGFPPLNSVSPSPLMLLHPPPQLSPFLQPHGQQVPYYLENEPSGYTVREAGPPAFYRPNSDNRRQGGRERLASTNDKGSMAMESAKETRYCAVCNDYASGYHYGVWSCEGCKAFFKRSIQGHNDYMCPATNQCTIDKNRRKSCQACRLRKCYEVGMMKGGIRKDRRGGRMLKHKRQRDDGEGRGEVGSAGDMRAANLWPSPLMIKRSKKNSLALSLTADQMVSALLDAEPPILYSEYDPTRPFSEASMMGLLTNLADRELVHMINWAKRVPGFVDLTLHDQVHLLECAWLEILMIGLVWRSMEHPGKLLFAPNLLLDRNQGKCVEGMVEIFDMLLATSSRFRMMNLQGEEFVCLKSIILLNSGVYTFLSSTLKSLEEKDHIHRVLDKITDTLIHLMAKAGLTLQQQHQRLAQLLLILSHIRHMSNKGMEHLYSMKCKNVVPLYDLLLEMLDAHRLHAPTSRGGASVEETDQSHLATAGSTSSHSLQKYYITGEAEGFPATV
# MT1-MMP txn act – activates MT1-MMP transcription; HT1080 MT1-MMP promoter luciferase reporter, luminescence, overnight; hits give high values; 86,000 tested, 0.16% active; activation factor at 10 µM;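 active = activation factor of at least 2 for MT1-MMP transcription at 10 µM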
# ERb SRC1 inh – blocks coactivator binding to human estrogen receptor beta; Q92731; TR-FRET ER-beta LBD / SRC1-Cy5 peptide binding; receptor agonist-loaded with 1 µM estradiol; inhibition, % at 25.6 µM; 86,000 tested, 1.3% active; AID 633;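 active = compounds whose percent inhibition of the receptor-coactivator binding signal exceeds about 50% in the single-dose screen, limit read from the data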;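 note: 0% = receptor plus peptide wells without compound and 100% = peptide-only wells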
# Smad3 FoxH1 inh – blocks human Smad3 binding to FoxH1 peptide | TR-FRET Smad3/Dy647-FoxH1 peptide binding, europium anti-His | AID 630 | inhibition, % at 25 µM | 88,000 tested, 0.29% active;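 active = compounds that reduce the energy-transfer binding signal between the protein and its labelled peptide by more than half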;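 note: 0% = Smad3 plus labelled peptide maximal FRET and 100% = peptide-only background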
# ERa SRC1 pot – enhances coactivator binding to human estrogen receptor alpha; TR-FRET ERalpha-LBD/SRC-Cy5 coactivator binding, 2 h; 100 = basal binding, no effect; coactivator binding (% of control), % at 25.6 µM; 86,000 tested, 1.3% active; in the data active = activity above about 200%;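 note: binding measured in presence of low estradiol as agonist stimulus; 0% = peptide alone without receptor and 100% = receptor with peptide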
# MMP13 inh – blocks human MMP13 activity. AID 570. 65,000 tested, 0.07% active. inhibition, % at 4 µM. MMP-13 fTHP FRET cleavage, Mca fluorescence;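 active = inhibition above the mean of compound-free control plate wells plus 3 SD, cut at about 14% in these data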;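 note: 0% = DMSO wells and 100% = wells with reference MMP-13 inhibitor after basal subtraction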
# Starred values were filed as active, the others as inactive; · = not tested or not shown; [ ] = another dose, or the depositor's remark.
SMILES,ERa SRC1 inh,MT1-MMP txn act,ERb SRC1 inh,Smad3 FoxH1 inh,ERa SRC1 pot,MMP13 inh
O=c1cc(CSc2nc3cc(Cl)ccc3o2)nc2sccn12,4.5,0.9,1.3,7.1,106.8,-4.7
COc1ccc(Nc2nnc(SCc3cc(=O)n4ccsc4n3)s2)cc1,76.4*[fluorescence artefact?],1.2,52.1*,32.9,51.9,·
CSc1nc2ccc3nc(NC(=O)C4COc5ccccc5O4)sc3c2s1 (centres undefined),18.2,·,11.8,12.8,209.2*[fluorescence artefact?],·
CCn1c2ccccc2c2nnc(SCC(=O)Nc3cc(C)on3)nc21,20.3,1.1,30.5,3.3,136.4,-6.6
CCOC(=O)c1c(C)[nH]c(C)c1C(=O)COc1ccc(NC(=O)c2ccco2)cc1,44.8,1,54.1*[fluorescence artefact?],5.3,47.4,-2.0
CCn1c(=NC(=O)c2ccc(N3C(=O)CCC3=O)cc2)sc2c(OC)ccc(OC)c21,33.2,1.1,21.7,-124.3,403.1*,-2.5
CC(C)N1CCc2c(sc(NC(=O)c3ccc(S(=O)(=O)N4CCOCC4)cc3)c2C(N)=O)C1,-1.9,1.1,-13.5,4.4,113.1,14.4*
N#Cc1ccsc1NC(=O)COc1ccc(-c2nnco2)cc1,80.3*[fluorescence artefact?],1.3,44.0,8.3,30.9,-10.0
O=C(O)CCC(=O)N1CCN(c2ccc(C(=O)c3ccc(F)cc3)cc2)CC1,12.9,1.1,-6.6,3.0,249.3*,5.7
CCCCSc1nc2c(cnn2-c2ccc(C)c(C)c2)c(=O)[nH]1,-2.4,1,22.4,5.5,168.3,0.2
Cc1noc(C)c1C(=O)N1CCN(Cc2ccccc2)CC1,1.8,1,-12.2,10.7,96.9,·
C[C@@]12CC[C@H]3c4ccc(O)cc4CC[C@@H]3[C@H]1CC[C@H]2OP(=O)(O)O,·,·,·,15.8,·,·
Cc1cccc(NC(=O)c2cnc3n(c2=O)CCS3)c1,-4.3,1.6,-9.8,8.1,96.6,1.9
O=C(Nc1nc(-c2ccc3c(c2)OCCO3)cs1)c1ccc(S(=O)(=O)N2CCCCC2)cc1,11.0,1.1,15.5,6.1,268.8*[fluorescence artefact?],2.3
CSc1ccc(Cn2nnc(C(=O)Nc3ccc(C)c(C)c3)c2N)cc1,30.3,·,17.8,-3.1,94.5,·
Cc1ccc2c(c1)N(CC(=O)O)C(=O)CO2,-13.7,1.4,-2.4,4.0,128.2,6.6
COc1ccc(OC)c(NC(=O)C2CCN(c3cc(-c4ccccc4)nc4ncnn34)CC2)c1,30.8,1.1,55.7*[fluorescence artefact?],3.2,127.0,0.7
CN(CC1CCCO1)S(=O)(=O)c1ccc(C(=O)Nc2nc3cc4c(cc3s2)OCO4)cc1 (centres undefined),63.1*[fluorescence artefact?],1,18.8,3.6,85.6,-0.8
O=C1CC(N2CCN(c3cccc(C(F)(F)F)c3)CC2)C(=O)N1c1ccccc1 (centres undefined),1.0,1.1,-3.4,2.5,92.1,6.4
O=S(=O)(N1CCCCC1)n1c(Cc2ccccc2)nc2ccccc21,-2.9,1.1,-3.9,7.0,69.3,6.1
COc1ccc(-c2cc(-c3ccc(OC)cc3)c(C#N)c(SC)n2)cc1,36.0,1,38.6,-68.0,457.8*[fluorescence artefact?],·
CN(C)c1ccc(Nc2nc(-c3cccnc3)cs2)cc1,-22.4,2*,-3.3,7.0,107.8,-0.1
O=C(NC1CCCC1)c1cnn2c(C(F)(F)F)cc(-c3ccc4c(c3)OCO4)nc12,59.8*[fluorescence artefact?],1,-31.8,11.6,136.5,2.0
CCn1c2ccccc2c2nnc(SCc3ccccc3)nc21,56.4*[fluorescence artefact?],1.2,22.5,-23.8,89.6,-2.4
COc1ccccc1C(=O)N1CCN(c2nc3cc(C)c(C)cc3cc2C#N)CC1,·,0.9,·,·,·,-33.1
SMILES,ERa SRC1 inh,MT1-MMP txn act,ERb SRC1 inh,Smad3 FoxH1 inh,ERa SRC1 pot,MMP13 inh
COC(=O)c1ccc(CSc2nc3scc(-c4cccs4)c3c(=O)[nH]2)o1,25.0,1.1,16.1,-11.4,102.5,17.1*
COc1ccc(NC(=O)C2CCN(c3cc(-c4ccccc4)nc4ncnn34)CC2)cc1OC,16.6,1.1,-4.1,2.5,104.2,-2.3
CC(=O)c1cccc(S(=O)(=O)N2CCN(c3nc4cc(C)cc(C)c4cc3C#N)CC2)c1,39.5,1.1,58.5*[fluorescence artefact?],-11.8,182.6,-32.9
CCn1c2ccccc2c2nnc(SCc3ccc(C(=O)OC)o3)nc21,0.1,1,-6.7,10.6,97.3,-0.1
Cc1ccc(-c2nnc(SCC(=O)Nc3sc(C)c(C)c3C#N)n2C)cc1,2.9,1.2,11.3,15.7,248.5*[fluorescence artefact?],·
CCn1c2ccccc2c2nnc(SCC(=O)Nc3ccc4c(c3)OCO4)nc21,50.1*,1.1,30.6,-32.0,102.3,2.1
COc1ccc(CCC(N)=O)cc1OC,4.3,1,-15.3,0.2,94.7,·
CC(NC(=O)CSc1nnc(-c2cc3cc(Cl)ccc3o2)n1C)c1ccccc1 (centres undefined),7.8,1.2,2.0,-1.4,98.9,·
COCCN(CCOC)S(=O)(=O)c1ccc(C(=O)Nc2nc(C)c(C(C)=O)s2)cc1,·,·,·,·,·,-1.2
CCOc1cccc2sc(NC(=O)c3ccc(Br)s3)nc12,44.7,1.2,48.1,-370.0,432.9*[fluorescence artefact?],-4.8
Cc1nc(-c2ccc(C(=O)O)cc2)cs1,-3.8,1,-4.9,-10.2,122.4,-5.9
COc1cccc(Cn2nnc(C(=O)Nc3ccc(C)cc3)c2N)c1,-1.7,1.3,-1.3,2.6,246.2*[fluorescence artefact?],11.5
Cc1ccc(/C=c2\sc3nc(-c4cccnc4)nn3c2=O)cc1,68.8*[fluorescence artefact?],1.4,47.5,9.4,61.2,-4.9
O=C(O)c1cc(Nc2nc(N3CCOCC3)nc(N3CCOCC3)n2)ccc1Cl,1.9,1.1,9.2,-6.5,106.0,1.0
Cc1ccc(-c2noc(CCC(=O)Nc3ccc(C)cn3)n2)cc1,4.6,1.1,2.4,10.7,252.9*,3.4
O=C(NC1CCSC1=O)c1cccc(C(=O)NC2CCSC2=O)c1 (centres undefined),22.7,1.1,11.3,4.2,207.7*,-1.1
O=C(O)CCN1C(=O)c2ccccc2C1=O,7.4,1.1,0.3,-2.9,94.8,-2.2
N#Cc1c(SCC(N)=O)nc2c(c1-c1ccc(O)cc1)CCCC2,3.1,1,-0.8,-25.0,50.9,-5.3
CCCCCn1c(SCC#N)nc2cc(C(=O)NCC3CCCO3)ccc2c1=O (centres undefined),55.7*[fluorescence artefact?],1,46.9,30.4,248.3*[fluorescence artefact?],0.4
CCCSc1nc2c(cnn2-c2ccc(C)c(C)c2)c(=O)[nH]1,50.1*[fluorescence artefact?],1.1,53.9*[fluorescence artefact?],4.4,244.1*[fluorescence artefact?],-0.9
Cc1ccc(NC(=O)c2ccc(OC(=O)c3ccco3)cc2)cc1,32.0,1.1,21.4,-4.3,372.4*[fluorescence artefact?],4.7
CCCSc1nc2c(cnn2-c2ccc(C)cc2)c(=O)[nH]1,5.9,1.1,37.1,17.1,297.5*[fluorescence artefact?],-1.6
Cc1ccc(C(=O)NC2CCSC2=O)cc1 (centres undefined),6.1,1.3,0.8,53.8*[fluorescence artefact?],112.7,·
O=C(OC1CCCCC1)c1ccc2c(c1)C1C=CCC1C(C(=O)O)N2 (centres undefined),·,·,·,·,·,0.9
